Molecules are shown by their SMILES. Compounds without any hit were thinned out: in the full panel of roughly 83,000, 20% have a hit.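 How to read the values: 0–100, growth inhibition (40 = 60% inhibited); 0, no net growth; -100 to 0, cell death (-40 = 40% of starting cells died; -100 = all dead).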 A number with no mark means an inactive call. The source made the active and inactive calls. The calls were made as follows: active = growth percent below 10; inactive = the rest.

In PubChem BioAssay (NCI) one finds growth data, which are given here for 14 compounds.

What all share (assay): NCI-60 one-dose screen, 48 h (100 = growth as untreated, 0 = no growth, -100 = all killed)
What all share (details): 10 µM unless noted

The subject of test [1] is RPMI-8226 leukemia.
Test [2] has as its system OVCAR-8 ovarian.
Test [3] relates to OVCAR-5 ovarian.
Test [4] concerns OVCAR-4 ovarian.
Test [5] concerns SK-OV-3 ovarian.
Test [6] relates to IGROV1 ovarian.
Test [7] has as its system OVCAR-3 ovarian.
Test [8] concerns HS 578T breast.
For test [9], the system named is NCI/ADR-RES ovarian.
The test system of test [10] is T-47D breast.

With `COc1cc2nc(-c3cnc(N(C)C)nc3)nc(NC3CCN(Cc4ccccc4)CC3)c2cc1OC`, the growth in test [1] is -50.5% (active); in [2], -42.9% (active); in [3] it was -94.8% (active); in test [4], -93.5% (active); in test [5], -68% (active); in test [6], -76.4% (active). The growth in test [7] was -85.1% (active); in [8], -47% (active); in [9], -54.1% (active); in test [10], -46.6% (active).
For `O=C(CCN1C(=O)c2ccccc2C1=O)Nc1ccc(Cl)cc1`, the growth in test [1] is 8.45% (active); in test [2] it was 48.8%; in test [3], 104%; in [4], 91.2%; in [5], 97.9%; in [6], 77.8%. Moreover, the growth was 78.3% in test [7], 39.1% in [8], 74.1% in [9] and 60.1% in test [10].
On to `CCOC(=O)c1c(C=O)nc2ccccc2c1/C=C/c1ccc(Cl)cc1`, for which the growth in test [1] is 85.7%; in test [2], 104%; in test [3], 101%; in test [4], 85.6%; in [5] it was 95.1%; in [6], 80.9%. Besides, the growth is 98.6% in [7], 90.6% in [8], 103% in [9] and 86.2% in test [10].
For `CCOC(=O)C1=C(C)N=c2s/c(=C\c3ccccc3O)c(=O)n2C1c1ccc(OC)c2ccccc12` (stereo not given), the growth was -15.1% (active) in [1]; 13.2% in test [2]; 51.6% in test [3]; 38.6% in test [4]; 61.7% in [5]; 16.3% in test [6]. The growth was 10.1% in test [7], 10.4% in test [8], 48.3% in test [9] and 23.3% in test [10].
With `O=C1OC(c2ccccc2)(c2ccccc2)c2ccsc21`, the growth in test [1] was 89.1%; in test [2], 101%; in [3], 95.7%; in [4], 107%; in test [5], 102%; in [6], 107%. Moreover, the growth in test [7] is 100%; in test [8], 103%; in [9], 115%; in [10], 104%.
Turning to `COc1cc(-c2c3c(cn2S(=O)(=O)c2ccccc2)-c2nc(N)sc2CC3)cc(OC)c1OC`, the growth in test [1] is 25.3%; in test [2] it was 32.7%; in test [3], 43.4%; in [4] it was 56%; in [5] it was 12.6%; in test [6], 31.6%. Moreover, the growth is -43.5% (active) in test [7], 23% in [8], 14.9% in test [9] and 44% in [10].
Take `CCc1ccc(CNCC(O)c2ccccc2)cc1` (stereo not given): the growth in [1] is 34.3%; in [2], 72.2%; in [3], 76.1%; in [4], 55.3%; in test [5] it was 90.6%; in test [6], 41.1%. Moreover, the growth was 71.4% in test [7], 93.3% in test [8], 65.7% in test [9] and 72% in test [10].
With `Nc1nonc1-n1nncc1-c1cccnc1`, the growth in [1] is 105%; in [2], 111%; in test [3], 110%; in test [4], 98.8%; in test [5], 104%; in test [6], 103%. In addition, the growth was 116% in test [7], 101% in test [8], 105% in test [9] and 93.9% in test [10].
For the compound `CCOC(=O)c1cc2c(n1Cc1cccc(OC)c1)-c1oncc1CCC2`, the growth is 19.1% in [1]; 33.4% in test [2]; 72.8% in [3]; 54.3% in test [4]; 20.7% in test [5]; 7.29% (active) in [6]. Also, the growth is -8.41% (active) in [7], 6.59% (active) in test [8], 12.2% in [9] and 33.1% in test [10].
Turning to `O=C(COc1cc(O)c2c(=O)cc(-c3ccccc3)oc2c1)Nc1ccccc1`, the growth in [1] is 93.3%; in [2] it was 87.2%; in test [3] it was 98.1%; in [4] it was 78.9%; in test [5] it was 107%; in test [6], 99.1%. For the same compound, the growth in [7] was 106%; in [8], 80.3%; in test [9], 88.9%; in test [10], 94.3%.
In the case of `Cc1ccc2cc3c(N)c4c(C)ccc(C)c4nc3nc2c1`, the growth in test [1] was 34.3%; in [2], 34.2%; in [3] it was 89.5%; in test [4], 72.9%; in [5], 93.3%; in test [6], 75.8%. Also, the growth in [7] is 81.3%; in test [8], 70%; in [9], 72.7%; in test [10], 6.15% (active).
In the case of `O=C(Nc1ccc(N2CCNCC2)cn1)c1[nH]ncc1Nc1ncnc2sc3c(c12)CCC3`, the growth in [1] was -38.2% (active); in test [2], -38.9% (active); in [3] it was 20.7%; in [4], -53.6% (active); in [5] it was 79.8%; in [6] it was 77.6%. Besides, the growth was -39.3% (active) in [7], 73% in test [8], 42.6% in [9] and 43.8% in [10].
As to `Nc1cccc(Nc2cc(S(=O)(=O)O)c(N)c3c2C(=O)c2ccccc2C3=O)c1`, the growth was 110% in test [1]; 104% in test [2]; 111% in test [3]; 107% in [4]; 88.6% in test [5]; 106% in [6]. In addition, the growth in test [7] is 103%; in [8], 107%; in [9] it was 106%; in test [10] it was 93.1%.
`O=C(c1ccccc1)N(C(=S)NCCc1ccc(Cl)cc1)c1ccc(Cl)cc1`: the growth was 62.5% in [1]; 41.1% in test [2]; 81.3% in [3]; 88.8% in test [4]; 104% in test [5]; 87.4% in [6]. The growth is 27.7% in [7], 62.5% in test [8], 101% in test [9] and 45.5% in [10].
